# Measured values published in PubChem BioAssay (NCATS).
# Results filed as inconclusive are left out. Values without a mark were called inactive. Active and inactive are the calls of the source. Calls come from the whole dose curve; as a rule, active = well fitted inhibition curve with a large enough effect; inconclusive = small, poorly fitted or top-dose-only effect; inactive = no such curve, though single readings can be large or run the other way.
# Test: BET inhibitor-based combinations targeting novel dependencies in MECOM-rearranged (r) AML: MV-4-11 cell line (AID 2202233); note: nearly all actives have a fitted effect of over 45% in size;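 for viability, % of control: plate controls were DMSO for no effect and blank wells for full effect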
# Conditions: MV-4-11 AML viability, CellTiter-Glo luminescence, 48 h; series mostly up to 46 µM; viability, % of control: at the top concentration
# In short: (§1)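 Normalized to DMSO and empty-well controls, the luminescence data from CellTiter-Glo after 48 hr drug exposure were fitted across 11 concentrations. Reported metrics are area under the dose-response curve and its Z-transformed form.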
# Potency is the fitted concentration of half-maximal effect.
Structure (SMILES),"viability, % of control [%]",Potency
COc1cc(C(=O)NS(=O)(=O)c2ccccc2C)ccc1Cc1cn(C)c2ccc(NC(=O)OC3CCCC3)cc12,129,–
COc1cc2ncn(-c3cc(OCc4ccccc4S(C)(=O)=O)c(C#N)s3)c2cc1OC,58,–
O=C1CN2Cc3c(ccc(Cl)c3Cl)N=C2N1,122,–
COC(=O)C1C2CC3c4[nH]c5cc(OC)ccc5c4CCN3CC2CC(OC(=O)c2cc(OC)c(OC)c(OC)c2)C1OC (configuration not stated),–,20.9 µM (active)
O=C(O)[C@@H](c1ccc(OCc2ccc3ccccc3n2)cc1)C1CCCC1,–,13.2 µM (active)
O=C1CSC(=O)N1C(CCc1ccncc1)COc1ccc(-c2cccc([N+](=O)[O-])c2)cc1 (configuration not stated),–,16.6 µM (active)
CCOC(CN1C(=O)[C@](CC(=O)Nc2ccc(C)cc2)(NC(=O)Nc2ccc(C)cc2)c2ccccc21)OCC,–,23.5 µM (active)
CC(C)C(C)C=CC(C)C1CCC2C3=CC=C4CC(O)CCC4(C)C3CCC21C (configuration not stated),120,–
CN(C(Cc1ccc(OS(=O)(=O)c2cccc3cnccc23)cc1)C(=O)N1CCN(c2ccccc2)CC1)S(=O)(=O)c1cccc2cnccc12 (configuration not stated),–,7.42 µM (active)
O=C(O)c1c(Cl)c(Cl)c(Cl)c(Cl)c1-c1c2cc(I)c(=O)c(I)c-2oc2c(I)c(O)c(I)cc12,62.3,–
N#CC(c1ccc(Cl)cc1)c1c(Cl)cc(-n2ncc(=O)[nH]c2=O)cc1Cl (configuration not stated),110,–
C[N+](C)([O-])CCNc1ccc(NCC[N+](C)(C)[O-])c2c1C(=O)c1c(O)ccc(O)c1C2=O,–,0.468 µM (active)
O=C(c1ccc(F)cc1)N1CCC[C@H](c2nc(-c3ccc(F)cc3)no2)C1,–,18.6 µM (active)
CCCCc1oc2ccccc2c1C(=O)c1cc(I)c(OCCN(CC)CC)c(I)c1,–,18.6 µM (active)
Cc1cccc(CN2CCN(C(c3ccccc3)c3ccc(Cl)cc3)CC2)c1 (configuration not stated),–,20.9 µM (active)
Nc1[nH]c(=O)ncc1F,119,–

# Test: BET inhibitor-based combinations targeting novel dependencies in MECOM-rearranged (r) AML: HNT-34 cell line (AID 2202234); note: nearly all actives have a fitted effect of over 35% in size;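 for viability (% of control): plate controls were vehicle wells for no effect and cell-free wells for full effect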
# Conditions: HNT-34 AML viability, CellTiter-Glo luminescence, 48 h; series mostly up to 46 µM; viability (% of control): at the top concentration
# In short: as §1
Structure (SMILES),viability (% of control) [%],Potency
COc1cc(C(=O)NS(=O)(=O)c2ccccc2C)ccc1Cc1cn(C)c2ccc(NC(=O)OC3CCCC3)cc12,99.3,–
Cn1cncc1[C@@](N)(c1ccc(Cl)cc1)c1ccc2c(c1)c(-c1cccc(Cl)c1)cc(=O)n2C,–,0.0021 µM (active)
COc1cc2ncn(-c3cc(OCc4ccccc4S(C)(=O)=O)c(C#N)s3)c2cc1OC,85.5,–
O=C1CN2Cc3c(ccc(Cl)c3Cl)N=C2N1,111,–
Cc1ccc(NC(=O)c2ccc(CN3CCN(C)CC3)cc2)cc1Nc1nc(-c2cccnc2)cs1,–,5.25 µM (active)
CCc1c(O)cc(O)c(C(=O)c2ccc(OCCN3CCOCC3)c(OC)c2)c1CC(=O)N(CCOC)CCOC,–,0.662 µM (active)
CC(C)C(C)C=CC(C)C1CCC2C3=CC=C4CC(O)CCC4(C)C3CCC21C (configuration not stated),98,–
CCc1nc(N)nc(N)c1-c1ccc(Cl)cc1,98.2,–
COc1cc2c(cc1Cc1cccc(Cl)c1F)c(=O)c(C(=O)O)cn2[C@H](CO)C(C)C,–,3.72 µM (active)
Nc1[nH]c(=O)ncc1F,101,–
CN[C@@H](C)C(=O)N[C@H]1CCCC[C@H]2CC[C@@H](C(=O)N[C@@H](c3ccccc3)c3cn(CCCCc4ccc(CCCCn5cc([C@@H](NC(=O)[C@@H]6CC[C@@H]7CCCC[C@H](NC(=O)[C@H](C)NC)C(=O)N76)c6ccccc6)nn5)cc4)nn3)N2C1=O,1.63,–
Clc1ccc(COC(Cn2ccnc2)c2ccc(Cl)cc2Cl)c(Cl)c1 (configuration not stated),–,16.6 µM (active)
O=C1CCc2ccc(OCCCCN3CCN(c4cccc(Cl)c4Cl)CC3)cc2N1,–,20.9 µM (active)
Nc1nc(N)c2nc(-c3cccc(O)c3)c(-c3cccc(O)c3)nc2n1,91,–

# Test: BET inhibitor-based combinations targeting novel dependencies in MECOM-rearranged (r) AML: UCSD-AML1 cell line (AID 2202235); note: nearly all actives have a fitted effect of over 40% in size;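 for viability (% of control): plate controls were DMSO vehicle wells for no effect and blank wells for full effect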
# Conditions: UCSD-AML1 AML cells viability, CellTiter-Glo, 48 h; series mostly up to 46 µM; viability (% of control): at the top concentration
# In short: as §1
Structure (SMILES),viability (% of control) [%],Potency
CC[C@@H]([C@H](C)O)n1ncn(-c2ccc(N3CCN(c4ccc(OCC5CO[C@@](Cn6cncn6)(c6ccc(F)cc6F)C5)cc4)CC3)cc2)c1=O (some centres not stated),108,–
COc1cc(C(=O)NS(=O)(=O)c2ccccc2C)ccc1Cc1cn(C)c2ccc(NC(=O)OC3CCCC3)cc12,108,–
O=C1CN2Cc3c(ccc(Cl)c3Cl)N=C2N1,122,–
COC(=O)C1C2CC3c4[nH]c5cc(OC)ccc5c4CCN3CC2CC(OC(=O)c2cc(OC)c(OC)c(OC)c2)C1OC (configuration not stated),112,–
O=C(O)[C@@H](c1ccc(OCc2ccc3ccccc3n2)cc1)C1CCCC1,117,–
O=C1CSC(=O)N1C(CCc1ccncc1)COc1ccc(-c2cccc([N+](=O)[O-])c2)cc1 (configuration not stated),97.3,–
Cc1ccc(NC(=O)c2ccc(CN3CCN(C)CC3)cc2)cc1Nc1nc(-c2cccnc2)cs1,115,–
CCc1c(O)cc(O)c(C(=O)c2ccc(OCCN3CCOCC3)c(OC)c2)c1CC(=O)N(CCOC)CCOC,–,0.263 µM (active)
CCOC(CN1C(=O)[C@](CC(=O)Nc2ccc(C)cc2)(NC(=O)Nc2ccc(C)cc2)c2ccccc21)OCC,105,–
Cc1nc2ccc(C(=O)N3CCC4(CC3)CC(=O)c3c(cnn3C(C)C)C4)cc2[nH]1,105,–
O=C(O)c1c(Cl)c(Cl)c(Cl)c(Cl)c1-c1c2cc(I)c(=O)c(I)c-2oc2c(I)c(O)c(I)cc12,–,5.9 µM (active)
CCc1nc(N)nc(N)c1-c1ccc(Cl)cc1,117,–
C[N+](C)([O-])CCNc1ccc(NCC[N+](C)(C)[O-])c2c1C(=O)c1c(O)ccc(O)c1C2=O,–,9.34 µM (active)
Cc1cc2c(F)c(Oc3ncnn4cc(OC[C@@H](C)O)c(C)c34)ccc2[nH]1,76.6,–
O=C(c1ccc(F)cc1)N1CCC[C@H](c2nc(-c3ccc(F)cc3)no2)C1,108,–
CCCCc1oc2ccccc2c1C(=O)c1cc(I)c(OCCN(CC)CC)c(I)c1,–,23.5 µM (active)
Nc1[nH]c(=O)ncc1F,101,–
CN[C@@H](C)C(=O)N[C@H]1CCCC[C@H]2CC[C@@H](C(=O)N[C@@H](c3ccccc3)c3cn(CCCCc4ccc(CCCCn5cc([C@@H](NC(=O)[C@@H]6CC[C@@H]7CCCC[C@H](NC(=O)[C@H](C)NC)C(=O)N76)c6ccccc6)nn5)cc4)nn3)N2C1=O,–,0.0037 µM (active)
Clc1ccc(COC(Cn2ccnc2)c2ccc(Cl)cc2Cl)c(Cl)c1 (configuration not stated),100,–
O=C1CCc2ccc(OCCCCN3CCN(c4cccc(Cl)c4Cl)CC3)cc2N1,–,23.5 µM (active)
Cc1ccc(NC(=O)c2ccc(CN3CCN(C)CC3)cc2)cc1Nc1nccc(-c2cccnc2)n1,106,–
Nc1nc(N)c2nc(-c3cccc(O)c3)c(-c3cccc(O)c3)nc2n1,106,–
